Measured values from ChEMBL document CHEMBL1961873, “Compounds: GSK PKIS; Assays: Nanosyn kinase panel” (2012).

How the values were obtained:
[1] = target: Sphingosine kinase 1 (Homo sapiens) (UniProt Q9NYA1); conditions: at 1 µM;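 note: mean SPHK1 inhibition value reported from the GSK PKIS kinase panel screen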
[2] = target: T1, Sphingosine kinase 2 (Homo sapiens) (UniProt Q9NRA0); conditions: at 0.1 µM
T1 sequence (whole entry): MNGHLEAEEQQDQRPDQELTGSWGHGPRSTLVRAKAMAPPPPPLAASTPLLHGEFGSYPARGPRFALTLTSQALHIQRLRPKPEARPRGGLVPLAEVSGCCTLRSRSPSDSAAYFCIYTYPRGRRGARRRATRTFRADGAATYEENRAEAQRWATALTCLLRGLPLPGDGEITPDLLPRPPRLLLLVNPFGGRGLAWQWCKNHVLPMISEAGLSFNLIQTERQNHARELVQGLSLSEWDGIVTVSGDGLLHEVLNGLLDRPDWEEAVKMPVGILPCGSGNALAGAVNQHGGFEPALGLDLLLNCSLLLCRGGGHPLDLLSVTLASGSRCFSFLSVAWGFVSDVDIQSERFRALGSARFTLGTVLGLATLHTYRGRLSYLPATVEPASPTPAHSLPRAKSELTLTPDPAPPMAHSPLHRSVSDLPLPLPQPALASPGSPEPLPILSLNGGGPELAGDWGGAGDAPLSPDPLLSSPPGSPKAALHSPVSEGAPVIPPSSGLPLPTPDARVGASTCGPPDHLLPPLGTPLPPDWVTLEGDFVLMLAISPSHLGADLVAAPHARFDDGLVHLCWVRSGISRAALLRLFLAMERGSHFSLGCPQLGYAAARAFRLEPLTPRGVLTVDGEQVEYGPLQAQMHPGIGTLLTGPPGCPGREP

[3] = target: T1, Sphingosine kinase 2 (Homo sapiens); conditions: at 1 µM
[4] = target: Casein kinase II subunit alpha (Homo sapiens) (UniProt P68400); conditions: at 0.1 µM
Sequence of Casein kinase II subunit alpha (Homo sapiens) (P68400 whole entry, looked up): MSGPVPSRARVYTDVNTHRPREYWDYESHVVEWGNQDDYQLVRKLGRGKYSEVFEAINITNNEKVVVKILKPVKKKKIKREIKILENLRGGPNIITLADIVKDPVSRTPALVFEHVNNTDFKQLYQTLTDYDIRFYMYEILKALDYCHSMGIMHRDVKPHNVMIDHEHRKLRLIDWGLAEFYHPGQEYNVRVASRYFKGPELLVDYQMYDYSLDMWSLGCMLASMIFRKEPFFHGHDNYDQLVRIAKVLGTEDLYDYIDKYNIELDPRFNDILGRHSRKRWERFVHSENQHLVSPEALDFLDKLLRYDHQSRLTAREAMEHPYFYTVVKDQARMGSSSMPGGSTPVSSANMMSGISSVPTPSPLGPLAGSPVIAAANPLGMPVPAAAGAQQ

[5] = target: Casein kinase II subunit alpha (Homo sapiens) (UniProt P68400); conditions: at 1 µM
[6] = target: T2, Inhibitor of nuclear factor kappa-B kinase subunit alpha (Homo sapiens) (UniProt O15111); conditions: at 0.1 µM
T2 sequence (whole entry): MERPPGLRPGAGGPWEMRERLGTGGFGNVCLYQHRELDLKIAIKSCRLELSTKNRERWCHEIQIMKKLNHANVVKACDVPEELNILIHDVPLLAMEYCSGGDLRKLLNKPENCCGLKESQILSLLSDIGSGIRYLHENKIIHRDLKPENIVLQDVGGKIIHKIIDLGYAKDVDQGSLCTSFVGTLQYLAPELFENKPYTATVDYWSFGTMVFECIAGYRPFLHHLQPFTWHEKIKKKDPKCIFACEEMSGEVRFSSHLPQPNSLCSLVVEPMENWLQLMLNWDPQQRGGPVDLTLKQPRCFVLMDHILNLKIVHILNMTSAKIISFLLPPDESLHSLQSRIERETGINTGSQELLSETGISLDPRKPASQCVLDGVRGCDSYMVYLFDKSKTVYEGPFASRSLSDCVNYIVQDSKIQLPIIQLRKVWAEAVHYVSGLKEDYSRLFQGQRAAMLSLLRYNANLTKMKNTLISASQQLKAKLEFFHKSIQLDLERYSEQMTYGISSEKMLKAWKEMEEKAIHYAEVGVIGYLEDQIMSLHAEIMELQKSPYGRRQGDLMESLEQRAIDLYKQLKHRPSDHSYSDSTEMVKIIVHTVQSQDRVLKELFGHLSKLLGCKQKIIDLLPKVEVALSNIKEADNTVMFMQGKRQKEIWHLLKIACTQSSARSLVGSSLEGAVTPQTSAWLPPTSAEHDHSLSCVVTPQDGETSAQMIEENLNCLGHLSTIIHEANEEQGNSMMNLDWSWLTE

[7] = target: T3, Inhibitor of nuclear factor kappa-B kinase subunit beta (Homo sapiens) (UniProt O14920); conditions: at 0.1 µM
T3 sequence (whole entry): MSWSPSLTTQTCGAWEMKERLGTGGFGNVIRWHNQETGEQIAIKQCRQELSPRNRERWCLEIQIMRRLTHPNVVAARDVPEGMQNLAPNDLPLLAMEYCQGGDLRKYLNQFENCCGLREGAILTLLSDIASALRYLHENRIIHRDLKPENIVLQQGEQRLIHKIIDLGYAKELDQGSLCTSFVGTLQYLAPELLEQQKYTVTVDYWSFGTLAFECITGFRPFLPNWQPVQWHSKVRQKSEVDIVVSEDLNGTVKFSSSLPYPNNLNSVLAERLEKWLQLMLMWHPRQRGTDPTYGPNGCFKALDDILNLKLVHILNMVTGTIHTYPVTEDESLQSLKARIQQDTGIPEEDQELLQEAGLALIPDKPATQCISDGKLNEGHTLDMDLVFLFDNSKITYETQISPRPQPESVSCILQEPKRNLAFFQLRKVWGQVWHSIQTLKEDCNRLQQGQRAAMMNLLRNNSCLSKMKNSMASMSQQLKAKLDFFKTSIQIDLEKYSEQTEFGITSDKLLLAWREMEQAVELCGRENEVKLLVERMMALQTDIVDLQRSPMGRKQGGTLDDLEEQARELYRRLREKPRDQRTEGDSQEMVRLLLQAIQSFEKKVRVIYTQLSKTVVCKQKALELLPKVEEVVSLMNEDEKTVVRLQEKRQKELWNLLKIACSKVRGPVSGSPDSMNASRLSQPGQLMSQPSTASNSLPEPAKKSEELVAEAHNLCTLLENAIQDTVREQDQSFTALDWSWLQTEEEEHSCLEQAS

[8] = target: T3, Inhibitor of nuclear factor kappa-B kinase subunit beta (Homo sapiens); conditions: at 1 µM
[9] = target: T4, Inhibitor of nuclear factor kappa-B kinase subunit epsilon (Homo sapiens) (UniProt Q14164); conditions: at 0.1 µM
T4 sequence (whole entry): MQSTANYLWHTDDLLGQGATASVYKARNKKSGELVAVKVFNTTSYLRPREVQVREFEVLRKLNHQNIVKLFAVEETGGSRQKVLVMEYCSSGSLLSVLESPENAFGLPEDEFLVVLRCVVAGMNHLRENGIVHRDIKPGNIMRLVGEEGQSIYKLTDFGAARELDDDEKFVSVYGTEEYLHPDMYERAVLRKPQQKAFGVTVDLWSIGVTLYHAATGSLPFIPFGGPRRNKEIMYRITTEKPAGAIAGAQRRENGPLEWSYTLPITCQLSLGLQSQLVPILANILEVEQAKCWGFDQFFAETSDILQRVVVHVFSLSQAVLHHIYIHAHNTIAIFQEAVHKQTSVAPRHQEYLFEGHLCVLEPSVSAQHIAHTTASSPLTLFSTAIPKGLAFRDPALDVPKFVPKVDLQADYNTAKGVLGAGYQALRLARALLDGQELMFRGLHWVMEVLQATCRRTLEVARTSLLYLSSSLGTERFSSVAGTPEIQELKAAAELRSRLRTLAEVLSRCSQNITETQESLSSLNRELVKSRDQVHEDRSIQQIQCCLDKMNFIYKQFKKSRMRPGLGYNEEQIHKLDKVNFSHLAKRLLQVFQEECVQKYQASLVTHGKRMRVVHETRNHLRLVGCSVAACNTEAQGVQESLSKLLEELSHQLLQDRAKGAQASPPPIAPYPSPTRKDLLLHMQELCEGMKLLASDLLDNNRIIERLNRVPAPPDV

[10] = target: T4, Inhibitor of nuclear factor kappa-B kinase subunit epsilon (Homo sapiens); conditions: at 1 µM
[11] = target: T5, Serine/threonine-protein kinase Nek1 (Homo sapiens) (UniProt Q96PY6); conditions: at 0.1 µM
T5 sequence (whole entry): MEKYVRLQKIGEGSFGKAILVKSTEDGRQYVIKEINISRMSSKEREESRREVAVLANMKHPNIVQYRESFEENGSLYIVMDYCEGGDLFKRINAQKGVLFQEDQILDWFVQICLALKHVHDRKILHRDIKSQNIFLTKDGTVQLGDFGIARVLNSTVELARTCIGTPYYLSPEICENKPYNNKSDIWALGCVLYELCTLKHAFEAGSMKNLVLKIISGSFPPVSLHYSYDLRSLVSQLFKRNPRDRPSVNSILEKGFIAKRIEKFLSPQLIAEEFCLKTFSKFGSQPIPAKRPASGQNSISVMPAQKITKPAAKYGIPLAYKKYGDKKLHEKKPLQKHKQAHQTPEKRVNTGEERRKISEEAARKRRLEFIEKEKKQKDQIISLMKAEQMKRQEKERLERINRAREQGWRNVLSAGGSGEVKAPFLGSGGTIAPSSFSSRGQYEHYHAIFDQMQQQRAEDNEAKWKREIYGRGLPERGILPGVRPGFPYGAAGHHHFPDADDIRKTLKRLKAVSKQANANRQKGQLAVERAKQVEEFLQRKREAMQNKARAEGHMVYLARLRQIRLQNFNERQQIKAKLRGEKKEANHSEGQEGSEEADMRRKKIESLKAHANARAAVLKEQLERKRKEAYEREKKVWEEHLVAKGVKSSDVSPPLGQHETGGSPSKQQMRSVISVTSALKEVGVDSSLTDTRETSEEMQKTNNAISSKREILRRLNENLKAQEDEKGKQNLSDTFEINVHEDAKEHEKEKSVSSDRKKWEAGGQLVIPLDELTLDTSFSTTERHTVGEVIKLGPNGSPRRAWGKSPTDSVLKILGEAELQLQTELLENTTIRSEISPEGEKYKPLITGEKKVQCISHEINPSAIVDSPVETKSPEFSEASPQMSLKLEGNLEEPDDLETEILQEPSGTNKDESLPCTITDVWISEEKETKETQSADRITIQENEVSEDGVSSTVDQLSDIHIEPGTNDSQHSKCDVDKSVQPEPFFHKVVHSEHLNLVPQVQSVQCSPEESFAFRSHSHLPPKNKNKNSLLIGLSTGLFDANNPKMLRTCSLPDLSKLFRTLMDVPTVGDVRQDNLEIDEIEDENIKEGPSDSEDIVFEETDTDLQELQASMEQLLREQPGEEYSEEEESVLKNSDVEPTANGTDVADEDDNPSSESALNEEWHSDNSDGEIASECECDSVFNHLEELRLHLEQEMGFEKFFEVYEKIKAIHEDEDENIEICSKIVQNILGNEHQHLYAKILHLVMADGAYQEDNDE

[12] = target: T5, Serine/threonine-protein kinase Nek1 (Homo sapiens); conditions: at 1 µM
[13] = target: T6, Serine/threonine-protein kinase Nek2 (Homo sapiens) (UniProt P51955); conditions: at 0.1 µM
T6 sequence (whole entry): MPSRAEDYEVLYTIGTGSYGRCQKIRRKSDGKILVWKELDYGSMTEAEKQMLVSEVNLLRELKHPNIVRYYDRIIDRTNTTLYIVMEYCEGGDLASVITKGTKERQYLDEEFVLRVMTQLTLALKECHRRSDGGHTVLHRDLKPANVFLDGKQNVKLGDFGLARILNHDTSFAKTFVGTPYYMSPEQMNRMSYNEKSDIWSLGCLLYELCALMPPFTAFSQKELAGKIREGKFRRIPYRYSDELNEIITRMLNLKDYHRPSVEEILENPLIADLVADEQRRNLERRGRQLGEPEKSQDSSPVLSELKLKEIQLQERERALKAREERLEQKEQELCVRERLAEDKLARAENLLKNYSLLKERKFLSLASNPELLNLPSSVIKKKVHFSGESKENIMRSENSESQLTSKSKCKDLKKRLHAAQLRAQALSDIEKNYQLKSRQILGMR

[14] = target: T6, Serine/threonine-protein kinase Nek2 (Homo sapiens); conditions: at 1 µM
[15] = target: Serine/threonine-protein kinase Nek6 (Homo sapiens) (UniProt Q9HC98); conditions: at 0.1 µM
Sequence of Serine/threonine-protein kinase Nek6 (Homo sapiens) (Q9HC98 whole entry): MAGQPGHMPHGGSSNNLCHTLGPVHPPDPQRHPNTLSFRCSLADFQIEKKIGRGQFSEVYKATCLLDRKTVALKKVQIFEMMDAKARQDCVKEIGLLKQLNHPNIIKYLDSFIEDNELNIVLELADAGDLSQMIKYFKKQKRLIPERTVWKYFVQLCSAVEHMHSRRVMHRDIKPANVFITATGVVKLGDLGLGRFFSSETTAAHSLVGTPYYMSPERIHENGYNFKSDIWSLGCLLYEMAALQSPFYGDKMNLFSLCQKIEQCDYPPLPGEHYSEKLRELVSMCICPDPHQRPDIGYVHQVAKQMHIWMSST

[16] = target: Serine/threonine-protein kinase Nek6 (Homo sapiens) (UniProt Q9HC98); conditions: at 1 µM
[17] = target: Serine/threonine-protein kinase Nek7 (Homo sapiens) (UniProt Q8TDX7); conditions: at 0.1 µM
Sequence of Serine/threonine-protein kinase Nek7 (Homo sapiens) (Q8TDX7 whole entry, looked up): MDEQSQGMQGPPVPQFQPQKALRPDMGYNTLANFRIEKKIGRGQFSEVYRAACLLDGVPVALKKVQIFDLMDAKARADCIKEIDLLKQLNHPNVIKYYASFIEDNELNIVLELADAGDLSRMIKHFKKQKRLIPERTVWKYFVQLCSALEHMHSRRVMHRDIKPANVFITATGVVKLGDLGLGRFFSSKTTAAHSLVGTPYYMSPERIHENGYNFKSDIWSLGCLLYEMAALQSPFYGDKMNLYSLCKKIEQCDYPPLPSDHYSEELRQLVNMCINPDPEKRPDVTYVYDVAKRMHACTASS

[18] = target: Serine/threonine-protein kinase Nek7 (Homo sapiens) (UniProt Q8TDX7); conditions: at 1 µM
[19] = target: T7, Serine/threonine-protein kinase Nek9 (Homo sapiens) (UniProt Q8TD19); conditions: at 0.1 µM;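 note: reported value is the mean percent inhibition of NEK9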
T7 sequence (whole entry): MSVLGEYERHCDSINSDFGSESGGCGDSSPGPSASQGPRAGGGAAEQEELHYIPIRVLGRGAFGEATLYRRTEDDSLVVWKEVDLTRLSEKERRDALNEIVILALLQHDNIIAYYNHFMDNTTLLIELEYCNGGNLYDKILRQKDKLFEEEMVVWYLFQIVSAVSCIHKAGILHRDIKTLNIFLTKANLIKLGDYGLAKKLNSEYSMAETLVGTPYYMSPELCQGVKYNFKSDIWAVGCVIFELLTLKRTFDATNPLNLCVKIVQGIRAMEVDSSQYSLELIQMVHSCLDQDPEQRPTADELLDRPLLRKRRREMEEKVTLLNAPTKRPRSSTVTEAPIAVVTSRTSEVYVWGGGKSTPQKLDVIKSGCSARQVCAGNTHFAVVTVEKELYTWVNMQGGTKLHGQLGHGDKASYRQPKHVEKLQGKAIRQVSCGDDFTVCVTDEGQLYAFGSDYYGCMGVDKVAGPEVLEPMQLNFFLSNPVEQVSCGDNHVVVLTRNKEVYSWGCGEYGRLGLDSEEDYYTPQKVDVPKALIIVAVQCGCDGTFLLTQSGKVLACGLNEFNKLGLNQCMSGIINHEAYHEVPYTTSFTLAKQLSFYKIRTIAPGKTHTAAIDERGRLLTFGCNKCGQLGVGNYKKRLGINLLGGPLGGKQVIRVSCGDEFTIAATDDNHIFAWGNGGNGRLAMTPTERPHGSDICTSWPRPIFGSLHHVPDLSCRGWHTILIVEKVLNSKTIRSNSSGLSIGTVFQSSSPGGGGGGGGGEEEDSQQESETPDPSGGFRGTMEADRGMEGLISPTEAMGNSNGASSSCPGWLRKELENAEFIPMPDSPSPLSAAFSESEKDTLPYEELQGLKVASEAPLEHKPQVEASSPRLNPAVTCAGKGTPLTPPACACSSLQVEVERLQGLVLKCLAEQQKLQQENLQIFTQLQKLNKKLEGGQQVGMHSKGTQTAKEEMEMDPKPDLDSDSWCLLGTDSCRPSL

[20] = target: T2, Inhibitor of nuclear factor kappa-B kinase subunit alpha (Homo sapiens); conditions: at 1 µM

Sequence of Sphingosine kinase 1 (Homo sapiens) (Q9NYA1 whole entry): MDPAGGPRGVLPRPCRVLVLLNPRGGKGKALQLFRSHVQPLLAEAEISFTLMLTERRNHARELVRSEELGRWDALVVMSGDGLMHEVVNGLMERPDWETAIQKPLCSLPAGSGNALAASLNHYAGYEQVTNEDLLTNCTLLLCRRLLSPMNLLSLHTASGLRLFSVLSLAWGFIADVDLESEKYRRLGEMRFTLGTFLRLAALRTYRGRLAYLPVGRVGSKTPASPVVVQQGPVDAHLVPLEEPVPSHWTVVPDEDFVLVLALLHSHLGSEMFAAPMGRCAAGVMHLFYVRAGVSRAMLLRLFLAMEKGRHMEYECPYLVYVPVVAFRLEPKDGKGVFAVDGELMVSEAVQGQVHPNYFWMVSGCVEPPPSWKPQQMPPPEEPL

Row | SMILES | inhibition [1] [%] | inhibition [2] [%] | inhibition [3] [%] | inhibition [4] [%] | inhibition [5] [%] | inhibition [6] [%] | inhibition [7] [%] | inhibition [8] [%] | inhibition [9] [%] | inhibition [10] [%] | inhibition [11] [%] | inhibition [12] [%] | inhibition [13] [%] | inhibition [14] [%] | inhibition [15] [%] | inhibition [16] [%] | inhibition [17] [%] | inhibition [18] [%] | inhibition [19] [%] | inhibition [20] [%]
1 | NC(=O)c1ccc(-c2nc(-c3ccccn3)c(-c3ccc4c(c3)OCO4)[nH]2)cc1 | -3.93 | -0.17 | -0.84 | 2.1 | 4.61 | 7.62 | 3.19 | 3.61 | 3.15 | 4.06 | 1.34 | 3.26 | 2.44 | 2.69 | 2.04 | 4.68 | 2.26 | 1.68 | 6.53 | –
2 | CC(C)=Cc1cccc2c1/C(=N/Nc1ccc(S(N)(=O)=O)cc1)C(=O)N2 | 3.96 | 0.66 | 0.76 | 1.84 | 10.6 | 3.49 | 1.01 | 2.88 | 5.72 | 21.9 | 0.48 | 2.3 | -1.83 | -0.31 | 1.86 | 0.97 | -1.18 | -0.48 | 4.67 | 3
